A short description of assay [1]: qHTS for Inhibitors of Plasmodium falciparum (GB4) proliferation (AID 504315). Also: nearly all actives have a fitted effect of over 50% in size. The gist of the method: (§1)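 Parasite growth measured as SYBR Green DNA fluorescence (ex 485, em 535 nm) after overnight lysis following 72 h culture at 37 °C, 0.3% parasitemia, 2.5% hematocrit. Values normalized against DMSO and 0.29 uM artemisinin controls, with plate-stack correction.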
In general terms: Quantitative high-throughput screening tests each substance at several concentrations.

Assay [2] is described as follows: qHTS for Inhibitors of Plasmodium falciparum (7G8) proliferation (AID 504316). Also: nearly all actives have a fitted effect of over 65% in size. The gist of the method:
as §1

Assay [3] is described as follows: qHTS for Inhibitors of Plasmodium falciparum (HB3) proliferation (AID 504318). Also: nearly all actives have a fitted effect of over 60% in size. The gist of the method: as §1
Assay [4] in a line: qHTS for Inhibitors of Plasmodium falciparum (DD2) proliferation (AID 504314). The gist of the method:
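SYBR Green growth assay: 72 h compound exposure of infected red cells (2.5% hematocrit, 0.3% parasitemia), then lysis and overnight dye staining, fluorescence 485/535 nm. Values scaled between DMSO and 0.29 uM artemisinin controls.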

Assay [5] can be described thus: qHTS for Inhibitors of Plasmodium falciparum (CP250) proliferation (AID 504320). The gist of the method: as §1

SMILES strings stand for the structures. Inconclusive results are not listed. Activity calls are given as the source filed them. Calls follow the shape of the dose curve; as a rule, active = well fitted curve in the direction sought with a large enough effect; inconclusive = small, poorly fitted or top-dose-only effect, or another doubt; inactive = no such curve, though single readings can be large; an effect the other way counts as inactive or inconclusive.
Potency is read from the fitted curve at half-maximal effect.

Turning to `C=CCNC(=O)N1C2=NC(C(=O)OC)=C(C(=O)OC)[C@@H]3N(Cc4ccccc4)c4ccccc4[C@]23C[C@H]1C(=O)OC`, the Potency in assay [1] was 1900 nM (active); in assay [2], 1510 nM (active); in assay [3], 3160 nM (active).
As to `C=CCN1c2ccccc2[C@]23C[C@@H](C(=O)OC)N(C(=O)c4ccc(Br)cc4)C2=NC(C(=O)OC)=C(C(=O)OC)[C@H]13`, the Potency result in assay [4] and in assay [5] was “inactive” throughout.
As for `C[C@H]1CC[C@H]2C(=O)N(Cc3ccccc3)C[C@H](O)CN2[C@H]1c1cccc(Br)c1`, the Potency entry in assay [4] and in assay [5] was “inactive” in each case.
On to `COC(=O)C1=C(C(=O)OC)[C@@H]2N(Cc3ccccc3)c3ccccc3[C@@]23C[C@@H](C(=O)OC)N(S(=O)(=O)c2ccc(C)cc2)C3=N1`, for which the Potency in assay [1] and in assay [2] was 1690 nM (active) in each case.
Turning to `COC(=O)C1=C(C(=O)OC)[C@@H]2Nc3ccccc3[C@@]23C[C@@H](C(=O)OC)N(S(=O)(=O)c2ccc(C(F)(F)F)cc2)C3=N1`, the Potency result in assay [4] and in assay [5] was “inactive” each time.
Turning to `COC(=O)C1=C(C(=O)OC)[C@@H]2N(C)c3ccc(OC)cc3[C@@]23C[C@@H](C(=O)OC)N(S(=O)(=O)c2ccc(C)cc2)C3=N1`, the Potency result in assay [4] and in assay [5] was “inactive” each time.
As for `CCCCc1nc2c(c3c1C[C@H](C)OC3)CN(C(=O)NCCc1c[nH]c3ccccc13)CC2`, the Potency entry in assay [1], in assay [2], in assay [3] and in assay [5] was “inactive” throughout.
As for `C#CCCOC(=O)N1C2=NC(C(=O)OC)=C(C(=O)OC)[C@@H]3N(Cc4ccccc4)c4ccccc4[C@]23C[C@H]1C(=O)OC`, the Potency entry in assay [4] and in assay [5] was “inactive” in each case.
In the case of `COC(=O)C1=C(C(=O)OC)[C@@H]2N(Cc3ccccc3)c3ccccc3[C@@]23C[C@@H](C(=O)OC)N(S(=O)(=O)c2ccc(C#N)cc2)C3=N1`, the Potency in assay [1] is 2130 nM (active); in assay [2], 1900 nM (active); in assay [3] it was 1690 nM (active).
Turning to `COC(=O)C1=C(C(=O)OC)[C@@H]2N(Cc3ccccc3)c3ccccc3[C@@]23C[C@@H](C(=O)OC)N(S(=O)(=O)c2cccs2)C3=N1`, the Potency result in assay [4] and in assay [5] was “inactive” in each case.
`CC#CCN1c2ccccc2[C@]23C[C@@H](C(=O)OC)N(S(=O)(=O)c4ccc([N+](=O)[O-])cc4)C2=NC(C(=O)OC)=C(C(=O)OC)[C@H]13`: the Potency entry in assay [4] and in assay [5] was “inactive” each time.
Consider `COC(=O)C1=C(C(=O)OC)[C@@H]2Nc3ccccc3[C@@]23C[C@@H](C(=O)OC)N(S(=O)(=O)c2ccc(C#N)cc2)C3=N1`, for which the Potency result in assay [4] and in assay [5] was “inactive” in each case.
Take `CC1COc2ccccc2C1=O` (stereo not given): the Potency in assay [1] was 1900 nM (active); in assay [2] it was 1690 nM (active); in assay [3], 1900 nM (active).
`COc1ccc(-c2nc3c(c4c2C[C@H](c2ccccc2)OC4)CN(C(=O)Cc2cccs2)CC3)c(C)c1`: the Potency result in assay [4] and in assay [5] was “inactive” each time.
Turning to `COC(=O)N1C2=C(c3ccccc3[C@@H]1CC(=O)Nc1ccc(Br)cc1)[C@@H]1C(=O)N(c3ccccc3)C(=O)[C@@H]1[C@H](C)C2`, the Potency result in assay [4] and in assay [5] was “inactive” throughout.
Turning to `COC(=O)C1=C(C(=O)OC)[C@@H]2N(Cc3ccccc3)c3ccccc3[C@@]23C[C@@H](C(=O)OC)N(C(=O)CC(C)C)C3=N1`, the Potency entry in assay [4] and in assay [5] was “inactive” throughout.
Take `COC(=O)C1=C(C(=O)OC)[C@@H]2N(Cc3ccccc3)c3ccccc3[C@@]23C[C@@H](C(=O)OC)N(S(=O)(=O)c2ccc4c(c2)OCCN4C)C3=N1`: the Potency in assay [1] was 1510 nM (active); in assay [2], 1900 nM (active); in assay [3], 1200 nM (active); in assay [5] it was 1510 nM (active).
For the compound `CCCCCCCc1cc2ccccc2c2c(C(=O)OC)c(-c3ccccc3)c(C(=O)OC)n12`, the Potency entry in assay [1], in assay [2], in assay [3] and in assay [5] was “inactive” each time.
In the case of `C=CC1=C2C=C(C3CC3)N(C3CC3)C=C2C(=O)C(C)(OC(=O)c2ccco2)C1=O` (stereo not given), the Potency entry in assay [1], in assay [2], in assay [3] and in assay [5] was “inactive” each time.
For `COC(=O)[C@H]1[C@@H](C)N(CCc2cc(OC)c(OC)c(OC)c2)C(=O)N[C@H]1c1ccccc1`, the Potency entry in assay [4] and in assay [5] was “inactive” in each case.
For the compound `COC(=O)C(C(=O)OC)[C@@H]1c2ccccc2[C@H]2C(=C[C@@H](C)[C@H]3C(=O)N(c4ccccc4)C(=O)[C@H]32)N1C(=O)OC`, the Potency result in assay [1], in assay [2], in assay [3] and in assay [5] was “inactive” in each case.
Take `COC(=O)C1=C(C(=O)OC)[C@@H]2Nc3ccccc3[C@@]23C[C@@H](C(=O)OC)N(S(=O)(=O)c2ccc(OC)cc2)C3=N1`: the Potency result in assay [4] and in assay [5] was “inactive” throughout.
Turning to `CC#CCN1c2ccccc2[C@]23C[C@@H](C(=O)OC)N(S(=O)(=O)c4ccc(C#N)cc4)C2=NC(C(=O)OC)=C(C(=O)OC)[C@H]13`, the Potency result in assay [4] and in assay [5] was “inactive” throughout.
Take `C#CCCOC(=O)N1C2=NC(C(=O)OC)=C(C(=O)OC)[C@@H]3N(C)c4ccc(OC)cc4[C@]23C[C@H]1C(=O)OC`: the Potency result in assay [4] and in assay [5] was “inactive” in each case.
As to `COC(=O)C1=C(C(=O)OC)[C@@H]2N(C)c3ccc(OC)cc3[C@@]23C[C@@H](C(=O)OC)N(S(=O)(=O)c2ccc(C(F)(F)F)cc2)C3=N1`, the Potency result in assay [4] and in assay [5] was “inactive” throughout.
`COC(=O)C1=C(C(=O)OC)[C@@H]2N(Cc3ccccc3)c3ccccc3[C@@]23C[C@@H](C(=O)OC)N(C(=O)c2ccc(Br)cc2)C3=N1`: the Potency result in assay [4] and in assay [5] was “inactive” each time.
`CC#CCN1c2ccccc2[C@]23C[C@@H](C(=O)OC)N(S(=O)(=O)c4c(C)noc4C)C2=NC(C(=O)OC)=C(C(=O)OC)[C@H]13`: the Potency entry in assay [4] and in assay [5] was “inactive” in each case.
As to `CCOC(=O)CN1C(=O)N(CC)C(C)=C(C(=O)OC)[C@@H]1c1ccccc1`, the Potency result in assay [1], in assay [2], in assay [3] and in assay [5] was “inactive” each time.
Take `COC(=O)N1C2=C(c3ccccc3[C@@H]1CC(=O)Nc1ccc3ccc4cccc5ccc1c3c45)[C@@H]1C(=O)N(c3ccccc3)C(=O)[C@@H]1[C@H](C)C2`: the Potency in assay [1] is 1510 nM (active); in assay [2], 1510 nM (active); in assay [3], 2130 nM (active); in assay [5] it was 1510 nM (active).
On to `c1ccc(-c2nc(-c3cccc4ccccc34)c(Nc3ccc4ccccc4c3)o2)cc1`, for which the Potency in assay [1], in assay [2] and in assay [3] was 1510 nM (active) throughout.
`COC(=O)C1=C(C(=O)OC)[C@@H]2N(C)c3ccc(OC)cc3[C@@]23C[C@@H](C(=O)OC)N(C(=O)CC(C)C)C3=N1`: the Potency result in assay [4] and in assay [5] was “inactive” throughout.
Take `COC(=O)CCC(=O)OC1(C)C(=O)C=C2C=C(C3CC3)N(c3cccc(C#N)c3)C=C2C1=O` (stereo not given): the Potency entry in assay [4] and in assay [5] was “inactive” each time.
Turning to `COC(=O)C1=C(C)N(Cc2ccccc2)C(=NCCc2cccnc2)NC1c1ccc(Br)cc1` (stereo not given), the values for the Potency in assay [4] and in assay [5] were 1500 nM (active) and 1900 nM (active), respectively.
For `COC(=O)c1ccccc1S(=O)(=O)N1CCc2nc(-c3ccc(OC)cc3C)c3c(c2C1)CO[C@@H](c1ccccc1)C3`, the Potency result in assay [5] was “inactive”.
Take `COc1cc2c(cc1OC)[C@@H]1O[C@](CCCCN3C(=O)c4ccccc4C3=O)(C2)OC2=C1C(=O)CCC2`: the Potency in assay [2] is 1690 nM (active). Moreover, in assay [5], the Potency entry is “inactive”.
For `CCCNC(=O)N1C2=NC(C(=O)OC)=C(C(=O)OC)[C@@H]3N(C)c4ccccc4[C@]23C[C@H]1C(=O)OC`, the Potency entry in assay [1], in assay [2] and in assay [5] was “inactive” each time.

(Values after PubChem BioAssay (NCATS).)
